# Measured values from PubChem BioAssay (EPA / NIEHS).
# Values joined by “and” are separate entries in the source; they are usually repeats but may differ in a detail not shown here. Equal entries are not always repeated. Inconclusive results are not listed. Some structures have more than one record in an assay (separate samples or runs), and their calls can disagree. Active and inactive are the calls of the source. Rule for the calls: active = hit-call score of the fitted dose curve at least 0.9, where 1 is the maximum; inconclusive = response in the unintended direction; inactive = score below 0.9.
# Target: Bile acid receptor (Homo sapiens) (UniProt Q96RI1)
# Test: OT_FXR_FXRSRC1_0480: Odyssey Thera (OT) 8-hour HEK293T Protein-Complementation Assay for Farnesoid X receptor/SRC-1 Co-activator (AID 2283383)
# How it was run: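 Binding of FXR to coactivator SRC-1 was read as fluorescence from a reconstituted split reporter in HEK293T cells, 8 h after chemical addition. Only increases in signal versus DMSO were fit.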
# Chain of Bile acid receptor (Homo sapiens) (Q96RI1 whole entry, looked up): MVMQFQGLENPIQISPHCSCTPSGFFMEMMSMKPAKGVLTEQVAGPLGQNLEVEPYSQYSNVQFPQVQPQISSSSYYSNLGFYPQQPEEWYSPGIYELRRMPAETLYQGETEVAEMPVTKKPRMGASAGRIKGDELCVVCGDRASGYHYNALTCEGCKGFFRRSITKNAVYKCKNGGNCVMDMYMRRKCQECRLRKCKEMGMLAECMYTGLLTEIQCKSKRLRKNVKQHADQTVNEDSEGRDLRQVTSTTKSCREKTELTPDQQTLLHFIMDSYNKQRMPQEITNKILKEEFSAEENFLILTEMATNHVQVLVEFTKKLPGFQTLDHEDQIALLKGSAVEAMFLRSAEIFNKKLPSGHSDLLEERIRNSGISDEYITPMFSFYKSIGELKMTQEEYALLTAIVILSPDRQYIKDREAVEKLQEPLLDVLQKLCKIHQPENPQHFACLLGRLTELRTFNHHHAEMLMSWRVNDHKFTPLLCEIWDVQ
SMILES,AC50,outcome
O=c1c(-c2ccc(O)cc2)coc2cc(O)cc(O)c12,12.5 µM (active) and 11.5 µM (active) and 13.4 µM (active),inactive
CCCCOC(=O)CC(CC(=O)OCCCC)(OC(C)=O)C(=O)OCCCC,9.51 µM (active),
O=C1CCC(C2CCCCC2)CC1,33.1 µM (active) and 50 µM (active),inactive
CCCC(=O)OCCC(C)C,,inactive
C[C@]12CC[C@@H]3c4ccc(O)cc4CC[C@H]3[C@@H]1CCC2=O,,inactive
CCCCOC(=O)c1ccc(O)cc1,50 µM (active) and 31 µM (active),
CC(C)(c1cc(Br)c(O)c(Br)c1)c1cc(Br)c(O)c(Br)c1,70 µM (active),
O=C(O)Cc1cc(I)c(Oc2ccc(O)c(I)c2)c(I)c1,,inactive
CC/C(=C(/CC)c1ccc(O)cc1)c1ccc(O)cc1,,inactive
CC1(C)NC(=O)N(c2ccc([N+](=O)[O-])c(C(F)(F)F)c2)C1=O,,inactive
Cc1ncc(CO)c(CO)c1O,,inactive

# Target: Retinoic acid receptor RXR-alpha (Homo sapiens) (UniProt P19793)
# Test: OT_NURR1_NURR1RXRa_0480: Odyssey Thera (OT) 8-hour HEK293T Protein Complementation Assay for Nurr1/retinoid X receptor (RXR) (AID 2283385)
# How it was run: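 Interaction of Nurr1 with RXRα read as reconstituted reporter fluorescence in a HEK293T fragment-complementation system, 8 h post-treatment; increase over DMSO baseline analysed.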
# Chain of Retinoic acid receptor RXR-alpha (Homo sapiens) (P19793 whole entry, looked up): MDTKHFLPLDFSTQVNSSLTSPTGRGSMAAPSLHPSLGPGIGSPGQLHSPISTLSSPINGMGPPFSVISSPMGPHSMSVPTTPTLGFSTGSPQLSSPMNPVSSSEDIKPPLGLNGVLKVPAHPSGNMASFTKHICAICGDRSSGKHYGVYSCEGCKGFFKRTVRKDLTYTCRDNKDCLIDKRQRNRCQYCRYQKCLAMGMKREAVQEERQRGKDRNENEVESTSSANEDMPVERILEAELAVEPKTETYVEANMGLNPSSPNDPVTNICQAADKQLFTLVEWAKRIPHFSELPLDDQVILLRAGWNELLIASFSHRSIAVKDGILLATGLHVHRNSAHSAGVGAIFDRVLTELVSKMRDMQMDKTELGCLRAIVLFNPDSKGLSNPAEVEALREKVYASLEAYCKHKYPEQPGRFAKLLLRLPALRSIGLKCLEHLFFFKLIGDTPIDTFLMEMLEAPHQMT
SMILES,outcome,AC50
CO[C@H]1/C=C/O[C@@]2(C)Oc3c(C)c(O)c4c(O)c(c(/C=N/N5CCN(C)CC5)c(O)c4c3C2=O)NC(=O)/C(C)=C\C=C\[C@H](C)[C@H](O)[C@@H](C)[C@@H](O)[C@@H](C)[C@H](OC(C)=O)[C@@H]1C,inactive,
O=c1c(-c2ccc(O)cc2)coc2cc(O)cc(O)c12,inactive,29 µM (active) [middle of 4 runs]
c1ccc2n[nH]nc2c1,inactive,
CCCCOC(=O)CC(CC(=O)OCCCC)(OC(C)=O)C(=O)OCCCC,inactive,
O=C1CCC(C2CCCCC2)CC1,inactive,
Clc1cc(Cl)c2c(c1)N=C1CCCCCN1C2,inactive,
CCCC(=O)OCCC(C)C,inactive,
C[C@]12CC[C@@H]3c4ccc(O)cc4CC[C@H]3[C@@H]1CCC2=O,inactive,
Clc1ccccc1C(c1ccccc1)(c1ccccc1)n1ccnc1,inactive,
CCCCOC(=O)c1ccc(O)cc1,inactive,
CC(C)(c1cc(Br)c(O)c(Br)c1)c1cc(Br)c(O)c(Br)c1,,20.6 µM (active) and 72.4 µM (active)
CC(C)(O)c1ccc(CNC(=O)c2cccnc2Oc2ccc3nonc3c2)cc1,inactive,
CCCCCCCC[Si](OCC)(OCC)OCC,inactive,
C[C@]12CC[C@@H]3c4ccc(O)cc4CC[C@H]3[C@@H]1CC[C@H]2O,inactive,
CC(O)CC(C)(C)O (stereo unspecified),inactive,
CCCCCCCCCC(=O)O,inactive,
CC/C(=C(/CC)c1ccc(O)cc1)c1ccc(O)cc1,inactive,
CC1(C)NC(=O)N(c2ccc([N+](=O)[O-])c(C(F)(F)F)c2)C1=O,inactive,
CCCCCc1ccc(N)cc1,inactive,
Cc1ncc(CO)c(CO)c1O,inactive,
CCCCCCCCN(C)CCCCCCCC,inactive,
Oc1ccccc1,inactive,

# Target: Retinoic acid receptor RXR-alpha (Homo sapiens) (UniProt P19793)
# Test: OT_NURR1_NURR1RXRa_1440: Odyssey Thera (OT) 24-hour HEK293T Protein Complementation Assay for Nurr1/retinoid X receptor (RXR) (AID 2283386)
# How it was run: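 Gain in fluorescence, fitted relative to DMSO, reflects Nurr1–RXRα association in HEK293T cells after 24 h dosing. Bait and prey are each linked to a reporter-protein fragment that reassembles on interaction.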
SMILES,AC50,outcome
Cc1cc(F)ccc1-c1cc(N2CC[C@@H](O)[C@H]2CO)ncc1N(C)C(=O)C(C)(C)c1cc(C(F)(F)F)cc(C(F)(F)F)c1,9.74 µM (active),
CO[C@H]1/C=C/O[C@@]2(C)Oc3c(C)c(O)c4c(O)c(c(/C=N/N5CCN(C)CC5)c(O)c4c3C2=O)NC(=O)/C(C)=C\C=C\[C@H](C)[C@H](O)[C@@H](C)[C@@H](O)[C@@H](C)[C@H](OC(C)=O)[C@@H]1C,,inactive
O=c1c(-c2ccc(O)cc2)coc2cc(O)cc(O)c12,,inactive
c1ccc2n[nH]nc2c1,,inactive
O=C1CCC(C2CCCCC2)CC1,,inactive
Clc1cc(Cl)c2c(c1)N=C1CCCCCN1C2,,inactive
CCCC(=O)OCCC(C)C,,inactive
c1ccc2ccccc2c1,,inactive
OCCO,,inactive
C[C@]12CC[C@@H]3c4ccc(O)cc4CC[C@H]3[C@@H]1CCC2=O,32.1 µM (active),inactive
CN1C(=O)CC[C@H]1c1cccnc1,,inactive
CCCCOC(=O)c1ccc(O)cc1,,inactive
CC(C)(c1cc(Br)c(O)c(Br)c1)c1cc(Br)c(O)c(Br)c1,47.8 µM (active),inactive
CCCCCCCC[Si](OCC)(OCC)OCC,,inactive
C[C@]12CC[C@@H]3c4ccc(O)cc4CC[C@H]3[C@@H]1CC[C@H]2O,,inactive
CCCCCCCCCC(=O)O,,inactive
CC/C(=C(/CC)c1ccc(O)cc1)c1ccc(O)cc1,,inactive
CC1(C)NC(=O)N(c2ccc([N+](=O)[O-])c(C(F)(F)F)c2)C1=O,,inactive
Oc1ccc2ccccc2c1,,inactive
O=C1O[C@H]([C@@H](O)CO)C(O)=C1O,,inactive
CCCCCc1ccc(N)cc1,,inactive
Cc1ncc(CO)c(CO)c1O,,inactive
CCCCCCCCN(C)CCCCCCCC,,inactive
Oc1ccccc1,,inactive

# Target: Peroxisome proliferator-activated receptor gamma (Homo sapiens) (UniProt P37231)
# Test: OT_PPARg_PPARgSRC1_0480: Odyssey Thera (OT) 8-hour Protein-Complementation Assay for Peroxisome Proliferator-activated Receptor Gamma / SRC-1 Co-activator (AID 2283387);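 note: nuclear to cytoplasmic split Venus YFP fluorescence ratio reporting PPARg SRC-1 interaction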
# How it was run: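 Protein-fragment complementation in HEK293T: Venus YFP halves (residues 1-158, 159-239, mutated to IFP1/IFP2) fused to PPARg/SRC-1. 8 h exposure; N/C ratio at 488 nm; DMSO negative control.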
# Chain of Peroxisome proliferator-activated receptor gamma (Homo sapiens) (P37231 whole entry, looked up): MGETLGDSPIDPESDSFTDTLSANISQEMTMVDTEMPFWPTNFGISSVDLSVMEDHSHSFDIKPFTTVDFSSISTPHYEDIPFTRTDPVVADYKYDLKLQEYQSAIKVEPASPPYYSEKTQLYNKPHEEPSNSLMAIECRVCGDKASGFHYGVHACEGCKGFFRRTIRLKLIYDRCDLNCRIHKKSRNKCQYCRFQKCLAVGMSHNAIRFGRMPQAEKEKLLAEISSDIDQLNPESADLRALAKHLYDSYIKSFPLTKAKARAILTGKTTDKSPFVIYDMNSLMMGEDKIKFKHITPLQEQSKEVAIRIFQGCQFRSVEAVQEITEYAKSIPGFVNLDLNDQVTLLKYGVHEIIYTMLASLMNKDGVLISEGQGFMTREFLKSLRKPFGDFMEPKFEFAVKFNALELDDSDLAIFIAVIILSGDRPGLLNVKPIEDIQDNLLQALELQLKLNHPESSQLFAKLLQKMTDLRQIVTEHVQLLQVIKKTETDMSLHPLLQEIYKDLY
row,SMILES,outcome
1,Cc1cc(F)ccc1-c1cc(N2CC[C@@H](O)[C@H]2CO)ncc1N(C)C(=O)C(C)(C)c1cc(C(F)(F)F)cc(C(F)(F)F)c1,inactive
2,CO[C@H]1/C=C/O[C@@]2(C)Oc3c(C)c(O)c4c(O)c(c(/C=N/N5CCN(C)CC5)c(O)c4c3C2=O)NC(=O)/C(C)=C\C=C\[C@H](C)[C@H](O)[C@@H](C)[C@@H](O)[C@@H](C)[C@H](OC(C)=O)[C@@H]1C,inactive
3,O=c1c(-c2ccc(O)cc2)coc2cc(O)cc(O)c12,inactive
4,c1ccc2n[nH]nc2c1,inactive
5,CCCCOC(=O)CC(CC(=O)OCCCC)(OC(C)=O)C(=O)OCCCC,inactive
6,O=C1CCC(C2CCCCC2)CC1,inactive
7,Clc1cc(Cl)c2c(c1)N=C1CCCCCN1C2,inactive
8,NCc1cccc(C2CCN(C(=O)c3ccc(C#Cc4ccccc4F)o3)CC2)c1,inactive
9,CCCC(=O)OCCC(C)C,inactive
10,c1ccc2ccccc2c1,inactive
11,OCCO,inactive
12,CN(C)C(=O)C1(N2CCCCC2)CCN(CC[C@@]2(c3ccc(Cl)c(Cl)c3)CN(C(=O)c3ccccc3)CCO2)CC1,inactive
13,CN1C(=O)CC[C@H]1c1cccnc1,inactive
14,Clc1ccccc1C(c1ccccc1)(c1ccccc1)n1ccnc1,inactive
15,NC(=O)c1nc(-c2cccc(-c3cc(F)ccc3OCC(F)(F)C(F)(F)F)c2)n[nH]1,inactive
16,O=c1[nH]sc2ccccc12,inactive
17,CCCCOC(=O)c1ccc(O)cc1,inactive

row,SMILES,outcome
1,CC(=O)N1CCN(c2ccc(OC[C@H]3CO[C@](Cn4ccnc4)(c4ccc(Cl)cc4Cl)O3)cc2)CC1,inactive
2,CCCCCCCCCCCC[N+](C)(C)C,inactive
3,CC(C)(O)c1ccc(CNC(=O)c2cccnc2Oc2ccc3nonc3c2)cc1,inactive
4,CCCCCCCC[Si](OCC)(OCC)OCC,inactive
5,C[C@]12CC[C@@H]3c4ccc(O)cc4CC[C@H]3[C@@H]1CC[C@H]2O,inactive
6,CN(C)c1ccc(C(=C2C=CC(=[N+](C)C)C=C2)c2ccc(N(C)C)cc2)cc1,inactive
7,O=C(O)Cc1cc(I)c(Oc2ccc(O)c(I)c2)c(I)c1,inactive
8,CC(O)CC(C)(C)O (stereo unspecified),inactive
9,O=C1c2ccccc2C(=O)N1CCc1noc(-c2ccc(CN3CCCCCC3)s2)n1,inactive
10,CC1(C)NC(=O)N(c2ccc([N+](=O)[O-])c(C(F)(F)F)c2)C1=O,inactive
11,Oc1ccc2ccccc2c1,inactive
12,O=C1O[C@H]([C@@H](O)CO)C(O)=C1O,inactive
13,CCCCCc1ccc(N)cc1,inactive
14,Cc1ncc(CO)c(CO)c1O,inactive
15,CCCCCCCCN(C)CCCCCCCC,inactive
16,Oc1ccccc1,inactive
17,CCOC(=O)O[C@H](C)OC(=O)c1ccc2c(c1)cc(C(=O)NC1CCN(C(C)C)CC1)n2Cc1cc(-c2ccc(Cl)s2)on1,inactive
